HCMV antiviral: inhibitors of human cytomegalovirus | hit rate 4.5% among 410,000 | activity change, negative = inhibition, % at 57.5 µM | AID 1259415 | HFF cells, HCMV-luciferase reporter, 72 h; hits give low values; in the data active means activity change below about -60%; inconclusive means no clear call, values can overlap the other calls; inactive means above about -39%; further: on the % scale 0 is the no-effect control and ±100 the full control effect
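Inhibition of viral replication was scored as loss of reporter luminescence in HFFs infected with HCMV-luciferase (MOI 1 PFU/cell) for 72 h; compounds tested at 2 doses, normalized to buffer and Salinomycin controls.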
Pf growth 48h: P. falciparum growth inhibition at 48 hours (one generation); P. falciparum luciferase growth in erythrocytes, 48 h; Potency, µM (titrated, usually from 28.7 µM), for inactives: top-dose activity change, negative = inhibition, usual class: inhibitors; hit rate 5.9% among 310,000; AID 504832; further: potency means the concentration at half of the fitted maximal effect; on the % scale 0 is the no-effect control and ±100 the full control effect
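Erythrocytes infected with P. falciparum carrying an integrated firefly luciferase reporter (2% hematocrit, 0.1% parasitemia final) were exposed to compounds in RPMI 1640 with 0.5% Albumax at 37 C, 5% CO2. Growth inhibition was scored as reduced luminescence.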
Pf growth 96h: inhibits malaria parasite growth, 96 h; P. falciparum luciferase reporter growth, 96 h; Potency, µM (top dose mostly 28.7 µM), for the others: at the highest dose activity change, negative = inhibition, usual class: inhibitors; hit rate 6.9% among 320,000; AID 504834; further: potency means the concentration at half of the fitted maximal effect; on the % scale 0 is the no-effect control and ±100 the full control effect
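Parasite growth measured via integrated firefly luciferase reporter in P. falciparum. Infected erythrocytes at 2% hematocrit, 0.05% parasitemia final were treated 96 hours at 37 C under 5% CO2, and luminescence was read.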
Cycloheximide cs: counter-screen for Shiga toxin inhibitors: cycloheximide protein synthesis inhibition; cell reporter, cycloheximide protein synthesis inhibition counterscreen; max response, %; hit rate 12% among 300,000; in the data active means max response mostly above about 13%, no sharp cut-off; inactive means mostly below about 14%; further: read at 38.3 µM for the half of the compounds with a filed dose; 0% is about no effect
HCV inh: HCV inhibition; Huh7.5.1 HCVcc-Cre infection, luciferase reporter, 44 h; Potency, µM (series often up to 41.8 µM), inactives show at the top dose activity change, negative = inhibition, actives largely listed as inhibitors; hit rate 3.4% among 340,000; AID 651820; further: potency means the concentration at half of the fitted maximal effect; on the % scale 0 is the no-effect control and ±100 the full control effect
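Luciferase read-out (15 sec integration) after a 15 min room-temperature substrate step quantifies HCVcc-Cre infection. Cells, 1,000 per well, had compound added 4 h post-plating, then virus at ~0.5 moi, and were cultured 44 h.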
Shiga toxin inh: inhibitors of Shiga toxin in Vero cells; Vero cells, Shiga toxin protein synthesis inhibition reporter; inhibition, % at 38.7 µM; hit rate 9.2% among 290,000; AID 2315; in the data active means inhibition mostly above about 28%, no sharp cut-off; inactive means mostly below about 43%; further: 0% is about no effect
Numbers without * were called inactive; u = inconclusive; x = no result given; [ ] = dose if it differs, or a comment. An excerpt weighted towards active compounds, which were near 21% of everything screened. Unless noted, the call rests on the fitted dose curve; in most records, active means well fitted inhibition curve with a large enough effect; inconclusive means small, poorly fitted or top-dose-only effect, or another doubt; inactive means no such curve, though single readings can be large or run the other way.

SMILES	HCMV antiviral	Pf growth 48h	Pf growth 96h	Cycloheximide cs	HCV inh	Shiga toxin inh
Cc1ccc2c(c1)C(=O)CC(c1ccccc1)S2 (centres undefined)	42	x	x	x	-29%	x
O=C(CC12CC3CC(CC(C3)C1)C2)N1CCN(S(=O)(=O)c2cccs2)CC1	-18	u	13µM*	4	4%	-7
CCOC(=O)/C=C1\CN(CCC(C)C)S(=O)(=O)c2ccccc21	37	u	15µM*	-3	-19%	-11
COc1ccc2nc(NC(=O)C3CC(=O)N(c4ccccc4)C3)sc2c1 (centres undefined)	21	-1%	13%	10	4%	-7
Cc1ccc2c(=O)cc(C(=O)Nc3ccc(S(=O)(=O)N4CCCCC4)cc3)oc2c1	25	x	x	x	x	x
O=C(Cc1ccc(S(=O)(=O)N2CCOCC2)s1)Nc1ccccc1Br	0	2.3µM*	3.7µM*	-2	-3%	2
O=C1C(Cc2ccccc2)Nc2ncnc(N3CCc4ccccc4C3)c2N1Cc1ccc(Cl)cc1 (centres undefined)	x	15µM*	6.6µM*	x	6%[8.37 µM]	x
Cc1cccc(OCCSc2nc(N)cc(N)n2)c1	0	78%	46%	20*	-15%	45*
C[C@@H](CO)NC(=O)c1[nH]cnc1C(=O)Nc1ccc(CNC(=O)OC(C)(C)C)cc1	-12	x	x	x	x	x
O=S(=O)(Nc1ccc2nc(C(F)(F)F)[nH]c2c1)c1ccccc1	u	12µM*	18%	-1	u	-15
CCCCCN(C(=O)CCC(=O)OCc1cccc(C)c1)c1c(N)n(CCCC)c(=O)[nH]c1=O	-7	-1%	u	x	-15%	x
Cc1cccc(N=c2c([N+](=O)[O-])nn(-c3ccc(Cl)cc3)n2O)c1	3	u	-19%	20*	10%	35
Fc1cccc(/C=N/Nc2nccnc2Cl)c1	80	155%	245%	48*	10%	98*
CN(C)C(=O)CCSc1nnc(-c2ccncc2)o1	u	33%	0%	7	19%	22
COc1ccccc1C(=O)Nc1ccc2c(c1)CN(Cc1cnc(C)s1)CC2	u	u	u	12*	u	29*
Cc1occc1C(=O)N/N=C/C1=C(N2CCOCC2)C(=C\c2ccc(Cl)cc2)/CC1	-32	19%	60%	24*	u	13
O=C(N/C(=C/c1ccc2c(c1)OCO2)C(=O)N1CCOCC1)c1cccs1	4	10%	-7%	-1	0%	-11
Cc1cc(C(=O)COC(=O)/C=C/c2cccc(F)c2)c(C)n1C	-31	35%	43%	29*	-13%	77*
CCOC(=O)N1CCC(Nc2ncnc3c2cnn3-c2ccc(Cl)cc2)CC1	-1	91%	x	54*	17%	120*
CCOC(=O)c1ccc(NC(=O)Nc2c(C)nn(C)c2C)cc1	-13	0%	12µM*	0	-5%	4
Cc1ccc(NC(=O)CSc2nc3ccc(NC(=O)c4cccs4)cc3s2)c(C)c1	11	x	x	x	x	x
Cc1[nH]c2ccccc2c1/C=N/Nc1nncn1N	-64*	60%	u	55*	-29%	112*
COc1cccc(NC(=O)CCc2nc(-c3cc(OC)c(OC)c(OC)c3)no2)c1	9	x	x	x	x	x
CC1CCCCC1NC(=O)COC(=O)c1ccccc1NC(=O)c1ccco1 (centres undefined)	-29	x	39%	-2	20%	20
COc1ccccc1NS(=O)(=O)c1cccc(NC(=O)Nc2ccccc2)c1	u	-1%	-5%	-1	u	-3
SMILES	HCMV antiviral	Pf growth 48h	Pf growth 96h	Cycloheximide cs	HCV inh	Shiga toxin inh
Cc1nn(CC(=O)N2CCC(C)CC2)c(=O)c2nn(-c3ccccc3)c(C)c12	-39	0%	u	-4	16%	1
Cc1cccc(NC(=O)Nc2ccc3c(c2)CCC3)c1	-9	-24%	-7%	56*	u	97*
Cc1cccc(OCC(=O)Nc2ccc3c(c2)OCCO3)c1	17	151%	2%	62*	u	111*
CSc1ccc(NC(=O)Nc2ccc(C(=O)NCC(=O)O)cc2)cc1	0	141%	5%	16	-1%	11
COc1cccc(CNC(=O)c2ccc3c(c2)nc2n3CCC(C)C2)c1OC (centres undefined)	-10	x	x	x	x	x
O=C(O)c1ccc2c(c1)C(=O)N([C@H](Cc1ccc(F)cc1)C(=O)O)C2=O	x	u	19%	5	x	15
CC(C)CCC(C(=O)NC(C)c1ccccc1)C(=O)NC(C)c1ccccc1 (centres undefined)	-19	-3%	0%	-2	0%	0
CCOC(=O)c1c(C)[nH]c(CCC(=O)NCCCN2CCN(c3ccccc3F)CC2)c1C	-30	x	x	x	x	x
COc1ccc(-c2ccc(SCC(=O)NCc3ccco3)nn2)cc1	62	47%	1%	17*	9%	57*
Cc1ccc(NC(=O)C2CCCCC2)c(O)c1	x	30%	-20%	21*	x	41
Cc1cc(C)c2oc(=O)cc(CN3CCC(C)CC3)c2c1	16	10µM*	u	-1	-10%	-1
CCOC(=O)c1csc(NC(=O)Nc2cccc(Cl)c2)n1	u	-14%	u	4	-11%	2
CCn1c(CCCOc2ccc(Cl)cc2Cl)n[nH]c1=S	-33	0%	-13%	21*	u	57*
CCOc1ccc(OCCC(=O)N(CC)CC(=O)NCc2ccc(Cl)cc2)cc1	-27	28%	9%	x	u	x
O=C(NCCc1ccc2c(c1)OCCO2)c1cccc(F)c1	-73*	58%	-76%	51*	u	43*
Cc1cccc(N=Nc2c(N)n[nH]c2N)c1	85	19%	u	17*	4%	36
COc1ccc(CCNC(=O)CN2CCN(c3cccc(Cl)c3)CC2)cc1OC	11	x	u	-3	10µM*	-23
Cc1cc2nc(-c3ccc[nH]c3=O)n(Cc3ccc(F)cc3)c2cc1C	x	-4%[0.00184 µM]	-11%	12*	4%	23
CC(=O)Nc1nc(SCc2ccc(Cl)cc2Cl)n[nH]1	-5	-3%	u	8	3%	-15
CCCn1c(/C=C/c2ccco2)nc2ccccc21	u	19%	u	12	-24%	7
COc1ccccc1/C=C/C(=O)OC(C)CN1CCCCC1 (centres undefined)	-40	u	u	3	-13%	24
COc1ccc(-n2ncc3c(NC(C)C)ncnc32)cc1	130	75%	-4%	44*	u	69
CO/N=C\CC(=O)Nc1ccc(Cl)c(Cl)c1	u	24%	44%	-1	9%	-9
CCc1ccc(C2CC(c3ccccc3)Nc3nc(N)nn32)cc1 (centres undefined)	-20	9%	1.9µM*	5	2%	18
COc1ccc(CNC[C@@H](CCCCN(C)Cc2ccc(OC)cc2)N2C[C@H](c3ccccc3)N(CCc3ccc(Cl)c(Cl)c3)C(=O)C2=O)cc1	x	1.7µM*	2.3µM*	-10	-9%[8.37 µM]	-25

Screening results as filed in PubChem.
